Screens from PubChem.
Only some compounds are listed: those with a hit (about 2.4% of all), similar ones and a draw of the others.
Cruzain Triton = qHTS Assay for Promiscuous and Specific Inhibitors of Cruzain (with detergent) | AID 1478, 2009 | Potency, µM, for inactives: max response, negative = inhibition, actives largely listed as inhibitors | purified cruzain, Z-FR-AMC fluorescence, 0.01% Triton | actives 0.43% (n = 200,000) | Cruzipain (Trypanosoma cruzi), P25779;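 further: plate controls were neutral wells for no effect and buffer without enzyme for full effect; nearly all actives have a fitted effect of over 40% in size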
Target sequence (P25779 123-467 limits assumed): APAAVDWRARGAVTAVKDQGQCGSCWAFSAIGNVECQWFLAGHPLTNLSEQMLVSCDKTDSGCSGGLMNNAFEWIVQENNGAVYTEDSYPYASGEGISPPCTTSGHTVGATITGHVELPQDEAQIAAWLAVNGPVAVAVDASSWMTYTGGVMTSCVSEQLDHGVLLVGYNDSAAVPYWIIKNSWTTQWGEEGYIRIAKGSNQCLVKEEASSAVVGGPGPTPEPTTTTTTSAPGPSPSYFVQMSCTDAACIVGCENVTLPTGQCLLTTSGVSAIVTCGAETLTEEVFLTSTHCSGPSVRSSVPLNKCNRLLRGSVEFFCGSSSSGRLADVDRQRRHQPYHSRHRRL
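15 min RT preincubation of 1.5 nM cruzain with compound, then 2 uM Z-FR-AMC added; kinetic AMC fluorescence, 60 s delta. Triton X-100 0.01%, pH 5.5.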
Cruzain noTriton = qHTS Assay for Promiscuous and Specific Inhibitors of Cruzain (without detergent). purified cruzain, Z-FR-AMC fluorescence, no detergent. Potency, µM, inactives show max response, negative = inhibition, usual class: inhibitors. actives 2.3% (n = 200,000);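 further: plate controls were enzyme without inhibitor for no effect and buffer without enzyme for full effect; nearly all actives have a fitted effect of over 40% in size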
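Purified cruzain at 1.5 nM, pre-incubated 15 min with compound at room temperature in 100 mM sodium acetate pH 5.5, 5 mM DTT, 0.00005% Triton X-100. Reaction started with 2 uM Z-FR-AMC; AMC fluorescence increase over 60 s gives rate.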
Active calls of the source: *; ? = inconclusive. The call rests on the fitted dose curve; in most records, active means well fitted curve in the direction sought with a large enough effect; inconclusive means small, poorly fitted or top-dose-only effect, or another doubt; inactive means no such curve, though single readings can be large; an effect the other way counts as inactive or inconclusive. Potency means the concentration at half of the fitted maximal effect.

SMILES | Cruzain Triton | Cruzain noTriton
Cc1cc(C)c(NC(=O)Cn2nnc(-c3ccccc3)n2)c(C)c1 | 0.6% | -0.2%
CCOC(=O)C1=C(c2ccccc2)N=c2s/c(=C\c3cccc(O)c3)c(=O)n2C1c1cccs1 (stereo not given) | -4.0% | -4.1%
N#Cc1ccc(CSc2nnc(NC(=O)C3CCCO3)s2)cc1 (stereo not given) | -2.0% | -6.1%
CC(C)CCNC(=O)c1cc(-c2ccc(Br)s2)nc2ccccc12 | -2.2% | 3.16µM*
CCOc1ccccc1NC(=O)CSc1nc2cc(OC)c(OC)cc2c2nc(CCn3c(C)nc4ccccc43)nn12 | -1.7% | -11.4%
Cc1c(Cc2ccccc2)sc(NC(=O)/C=C/c2cccc3ccccc23)c1C(N)=O | -5.0% | 5.01µM*
CC(C)n1cc(/C=C2/NC(=O)N(c3cccc(Cl)c3)C2=O)c2ccccc21 | -0.2% | 15.8µM*
CCOC(=O)c1c(C)[nH]c(C(=O)CSc2ccccc2)c1C | 0.5% | ?
COc1ccc(-c2nnc(SCC(=O)NCc3ccccc3)nc2-c2ccc(OC)c(OC)c2)cc1OC | -6.7% | ?
CCc1nnc(NS(=O)(=O)c2ccc(NC(=S)NC(=O)/C=C/c3ccccc3)cc2)s1 | 25.1µM* | 0.7%
COc1cccc(OC)c1-c1nn2c(-c3cc(-c4ccccc4)n[nH]3)nnc2s1 | 1.78µM* | 20µM*
CCc1ccc(NC(=O)c2cc3c(=O)n(Cc4cccs4)ccc3nc2C)cc1 | 0.6% | ?
Cc1cc(NC(=O)Nc2nnc(N(C)Cc3ccccc3)s2)ccc1Br | -7.2% | -6.2%
Cc1cc(N/N=C/c2c(O)ccc3ccccc23)nc(-c2ccccc2O)n1 | -0.3% | 15.8µM*
O=C(COC(=O)c1ccccc1OCC(=O)Nc1ccc(Br)cc1)Nc1ccccc1 | 1.4% | 12.6µM*
ONC(=Nc1ccc(Cl)cc1)c1ccc(Cl)cc1 | -7.2% | -6.4%
CCCC(C)C(=O)Nc1nc(C)c(-c2csc(Nc3ccc(Cl)cc3)n2)s1 (stereo not given) | 2.5% | 10µM*
O=C(CN1c2ccccc2Sc2ccccc21)NNC(=S)Nc1ccc(Cl)cc1Cl | 7.5% | 10µM*
Nc1nc(SCc2ccccc2Cl)nc2nc3c(cc12)CCCC3 | -14.9% | 3.7%
C/C=C/C=O | 2.9% | 7.2%
CCn1c(CCNC(=O)c2ccc(OC)c(OC)c2)nc2ccccc21 | -3.1% | -0.7%
CCn1c(O)c(/C=C2\C=NN=C2c2ccc(C)cc2)sc1=S | -5.0% | 12.6µM*
COc1ccccc1NC(=O)C1=C(C)Nc2nc(-c3cccs3)nn2C1c1cccnc1 (stereo not given) | 0.1% | 15.8µM*
O=C(c1cc(C(=O)NCc2ccccc2)c(=O)n(Cc2ccccc2)c1)c1cc(Cl)ccc1O | -4.4% | ?
Cc1ccccc1NS(=O)(=O)c1cc(C(=O)NCCC2=CCCCC2)ccc1Cl | -1.7% | -0.7%
SMILES | Cruzain Triton | Cruzain noTriton
Cc1ccc2nc(-c3ccc(NS(=O)(=O)c4ccccc4)cc3)sc2c1 | -5.3% | -18.6%
CC(=O)OC1CC2C(C)(C)C(O)C=C[C@@]2(C)C2CC[C@@]3(C)C(c4ccoc4)OC(=O)C4OC43[C@]12C (stereo not given in full) | 2.7% | ?
C=CCOC(=O)N[C@@H](c1ccccc1)[C@@H](C)[N+](=O)[O-] | 4.3% | -7.3%
COc1ccc(OC)c(N2Cc3ccccc3C2)c1 | 3.2% | ?
Cc1cc(NC(=O)c2ccc3c(c2)C(=O)N(C)C3=O)no1 | 1.7% | 9.7%
COc1ccc(C(=O)NC(=S)Nc2ccccc2N2CCOCC2)cc1Br | -6.7% | ?
O=C(CN1C(=O)c2cccc3cccc1c23)Nc1cccc(F)c1 | -0.1% | -4.1%
CCOc1ccc(CNC(=O)c2ccc3nc(C(C)C)oc3c2)cc1 | -1.6% | -11.0%
CC(C)CCN1CC(O)=C(c2nc(-c3ccc(Cl)cc3)cs2)C1=N | 1.6% | 25.1µM*
Cn1c(=O)c2c(nc(N3CCOCC3)n2Cc2cccc(Br)c2)n(C)c1=O | -2.6% | 20.3%
Nc1ccc(-c2ccc(N)c(Cl)c2)cc1Cl | -7.7% | -16.5%
O=S(=O)(Nc1nc(-c2sccc2Cl)cs1)c1cc(Cl)ccc1Cl | 20µM* | ?
O=C1CN(C(=O)COC(=O)Cc2ccsc2)c2ccccc2N1 | -2.0% | -2.5%
Cc1c(Cl)cccc1NC(=O)CCS(=O)(=O)c1cccc2nsnc12 | -3.0% | 7.7%
COc1ccc2[nH]cc(CCNC(=O)Nc3cc(C)cc(C)c3)c2c1 | 6.5% | ?
CSCC[C@H](NC(=O)c1cccc([N+](=O)[O-])c1C)c1nc2ccccc2[nH]1 | 14.1µM* | 7.0%
